PubChem BioAssay (NCI)
The panel holds about 79,000 compounds, 15% with a hit somewhere; the sample as a whole holds those more often. Activity calls are given as the source filed them. Cut-off read from the data, not from the text of the source: active = growth inhibition above about 70%; inactive = the rest.

Key:
[1] = NCI Yeast Anticancer Drug Screen. Data for the rad50 strain (AID 155);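 note: 0% = growth of vehicle-only cultures of the same strain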; conditions: S. cerevisiae rad50 strain growth inhibition; at 50.0 µM; stronger effect = higher value
Summary of the method: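 Compounds were tested on a yeast strain with an engineered DNA damage repair alteration; the reported value is growth inhibition normalised to vehicle treatment.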

[2] = NCI Yeast Anticancer Drug Screen. Data for the mec2-1 strain (AID 157); conditions: S. cerevisiae mec2-1 strain, at 50.0 µM, stronger effect = higher value
Summary of the method: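 Test agents were screened against the mec2-1 yeast strain, with defined DNA repair or cell cycle alteration. Growth was scored as inhibition against vehicle-only controls.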

[3] = NCI Yeast Anticancer Drug Screen. Data for the sgs1 mgt1 strain (AID 161);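 note: 0% = growth of cultures given vehicle only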; conditions: S. cerevisiae sgs1 mgt1 strain, at 50.0 µM, stronger effect = higher value
Summary of the method: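 Inhibition of yeast growth, normalised to vehicle-treated controls, is reported for a strain bearing genetic alterations in DNA damage repair.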

[4] = NCI Yeast Anticancer Drug Screen. Data for the cln2 rad14 strain (AID 165);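 note: 0% = growth equal to vehicle treated cultures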; conditions: S. cerevisiae cln2 rad14 strain, at 50.0 µM, stronger effect = higher value
Summary of the method: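 Growth of compound-exposed yeast (cln2 rad14 genotype) measured and expressed as inhibition relative to vehicle.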

[5] = NCI Yeast Anticancer Drug Screen. Data for the bub3 strain (AID 167); conditions: S. cerevisiae bub3 mutant strain, at 50.0 µM, stronger effect = higher value
Summary of the method: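 Growth of a checkpoint-deficient yeast mutant is measured after compound exposure. Values represent inhibition relative to vehicle.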

[6] = NCI Yeast Anticancer Drug Screen. Data for the mlh1 rad18 strain (AID 175); conditions: S. cerevisiae mlh1 rad18 strain growth inhibition; at 50.0 µM; stronger effect = higher value
Summary of the method: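 In this whole-cell yeast screen, a strain with altered DNA damage repair is challenged with compound, and its growth is measured against matched vehicle-treated controls.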

Measured: growth inhibition

CC(=O)Oc1ccc(C(c2ccccc2)c2ccccc2)c2ccccc12
inactive: [1] -9.8% | [2] -13.4% | [3] -1.95% | [4] 2.85% | [5] -52.8% | [6] -18.9%

CC1OC(OC2C(O)C(OCCc3ccc(O)c(O)c3)OC(CO)C2OC(=O)/C=C/c2ccc(O)c(O)c2)C(O)C(O)C1O (stereo unspecified)
inactive: [1] 4.75% | [2] -9.8% | [3] -3% | [4] 8.25% | [5] -2.7% | [6] 20.8%

CC[Si](/C=C(/C)C(C)(C)C)(CC)CC
inactive: [1] 0.9% | [2] -21.9% | [3] -7.05% | [4] -34.1% | [5] -8.05% | [6] -5.1%

CN(C)Cc1cc(C(=O)O)ccc1O
inactive: [1] 10.1% | [2] 13.1% | [3] 9.45% | [4] -29% | [5] 2.85% | [6] -0.75%

COc1ccc(OC)c2c3c([nH]c12)C(=O)Nc1nc(N)nc(N)c1C3
inactive: [1] 42.9% | [2] 19.9% | [3] 30.4% | [4] 21.8% | [5] 31.9% | [6] 40.5%

CCOC(=O)c1c(Nc2ccccc2O)oc2ccccc12
inactive: [1] -0.4% | [2] 3.1% | [3] 6.95% | [4] 17.6% | [5] 6.45% | [6] 11.9%

CCCCCCCCCCCCCCCC[N+](C)(C)CCN=[N+]=[N-]
active: [1] 99.4% | [2] 99.7% | [3] 99.7% | [4] 99.2% | [5] 99.5% | [6] 99.5%

CCCCCCCCCCCCCCOc1ccc2ccccc2c1
inactive: [1] 21.5% | [2] 6.7% | [3] 6.5% | [4] -10.4% | [5] -6.05% | [6] -4%

Cc1ccc(C)c(NC(=O)OC/C=C/c2ccccc2)c1
inactive: [1] -1.2% | [2] 29.2% | [3] 19.9% | [4] -10.9% | [5] 26.7% | [6] 41.2%

CS(=O)(=O)OCCOc1ccccc1
inactive: [1] 1.15% | [2] -0.45% | [3] 0.95% | [4] -32% | [5] 9.15% | [6] 8.05%

CC(=O)OC1CC(n2cc(C)c(=O)[nH]c2=O)OC1COP(=O)(N1CC1)N1CC1 (stereo unspecified)
inactive: [1] -9.25% | [2] -1.25% | [3] -2.8% | [4] -6.1% | [5] -22.6% | [6] -3.95%

Cc1c2ccccc2c(CN2CC(O)CC2C(=O)O)c2ccccc12 (stereo unspecified)
inactive: [2] 33.2% | [3] 63% | [5] 51.8%
active: [1] 70.6% | [4] 78.5% | [6] 93.8%

Nc1ccc(-c2csc(Nc3ccnc4cc(Cl)ccc34)n2)cc1
inactive: [1] -1.75% | [2] -5.4% | [3] 4.25% | [4] -7.85% | [5] 18.9% | [6] 7.6%

[N-]=[N+]=NC(=O)c1cnn(-c2ccccc2)c1N
inactive: [1] 9.65% | [2] 18.9% | [3] 9.4% | [4] -27.4% | [5] 14.6% | [6] 2.2%

CCCCCOC(=O)CC(c1ccccc1)N1CCCCC1 (stereo unspecified)
inactive: [1] 32.5% | [2] -6.65% | [3] 19.1% | [4] -23% | [5] 23.3% | [6] 6.4%

Cc1cn(C2CCN(CC3COC(C)(C)O3)O2)c(=O)[nH]c1=O (stereo unspecified)
inactive: [1] -13.5% | [2] -11.9% | [3] -26.3% | [4] -24.9% | [5] -5.35% | [6] -19.6%

CCOC(=O)C(NC(=O)c1ccccc1)(C(=O)OCC)c1ccccn1
inactive: [1] 8.55% | [2] -13.5% | [3] 9.65% | [4] 18.8% | [5] 9.6% | [6] 22.6%

Cc1cc2c(cc1Cl)SC(N/N=C(\N)c1ccc(Cl)cc1)=NS2(=O)=O
inactive: [1] -34.2% | [2] -0.8% | [3] -12.3% | [4] -16.2% | [5] -14.4% | [6] -8.1%

CCCCCCCCCCCCCCCCSC(=N)N
inactive: [1] 25.2% | [2] 21.2% | [3] 55.8% | [4] 14.1% | [5] 40% | [6] 38%

COC(=O)NC(S(=O)(=O)O)S(=O)(=O)O
inactive: [1] 6.2% | [2] 11.6% | [3] 0.85% | [4] 2.65% | [5] 16.5% | [6] 1.7%

CC(=O)[OH+]c1c(I)cc(I)cc1C(=O)[O-].CC(=O)[OH+]c1c(I)cc(I)cc1C(=O)[O-].[Cu+2]
inactive: [1] -8.15% | [2] 2.3% | [3] -5.8% | [4] -5% | [5] 11.5% | [6] 4.95%

OC1(c2cccc(C(F)(F)F)c2)CCNCC1
inactive: [1] -21.8% | [2] -13.5% | [3] -7.4% | [4] -6.9% | [5] -22.6% | [6] -8.3%

NC(N)=NS(=O)(=O)c1ccc(Nc2c3ccccc3nc3c(C(=O)N4CCN(CCO)CC4)cccc23)cc1
inactive: [1] -0.4% | [2] -7.8% | [3] 2.95% | [4] 22.4% | [5] -5% | [6] -11.2%

CCOC(=O)Nc1ccc(C2OCCS2)cc1 (stereo unspecified)
inactive: [1] 1.05% | [2] -21.6% | [3] 9.45% | [4] -0.65% | [5] -19.8% | [6] 10.2%

Cc1c(C(=O)O)c(-c2ccc([N+](=O)[O-])cc2)c(C=O)n1-c1ccccc1
inactive: [1] -4.9% | [2] 10.9% | [3] 3.3% | [4] -8.5% | [5] 25.7% | [6] 22.9%

CC(C)(C)NO
inactive: [1] 7.3% | [2] -0.85% | [3] 7.65% | [4] 3.4% | [5] 13.6% | [6] -3.8%

Nc1ccc(P(=O)(Nc2ccc3ccccc3c2)Nc2ccc3ccccc3c2)cc1
inactive: [2] 67.5%
active: [1] 83.2% | [3] 89.2% | [4] 79.9% | [5] 83.2% | [6] 91.2%

COc1ccc(C2=NNC(=O)OC2c2ccccc2)cc1 (stereo unspecified)
inactive: [1] 29.1% | [2] 16.9% | [3] 28.2% | [4] -29.6% | [5] 26.3% | [6] 28.9%

CCCCOC(=O)NC(C)=O
inactive: [1] -14.1% | [2] -18.9% | [3] -15.2% | [4] -11.6% | [5] -1.55% | [6] -16.1%

COC(=O)C(C(=O)C(=O)Nc1cccc(OC)c1)c1cnc2ccccc2n1 (stereo unspecified)
inactive: [1] -16.4% | [2] -8.85% | [3] -9.45% | [4] 21.2% | [5] 6.9% | [6] -10.5%

NC(=O)c1[nH]c(/N=N/c2nc[nH]c2C(N)=O)nc1N
inactive: [1] 24.9% | [2] 21.6% | [3] 9.95% | [4] -17.1% | [5] -4.65% | [6] 16.4%

[O-][N+]1(CC[N+]2([O-])CCCCC2)CCCCC1
inactive: [1] -16.8% | [2] -4.9% | [3] 1.7% | [4] -37.3% | [5] -0.65% | [6] 15.8%

O=C1CC(=C=Nc2ccccc2)C(=O)N1c1ccccc1
inactive: [1] 3.6% | [2] 3.85% | [3] 1.7% | [4] -33.5% | [5] -2.2% | [6] 19.8%

Cn1nnc(/N=C/c2ccccc2)n1
inactive: [1] 5.85% | [2] -8.1% | [3] -6.25% | [4] -19.1% | [5] 4.75% | [6] 11.4%

O=C(Nc1cc2c(cc1[N+](=O)[O-])-c1c(F)cccc1C2)C(F)(F)F
inactive: [1] 9.8% | [2] 1.4% | [3] 8.25% | [4] -14.2% | [5] 4.9% | [6] 2.15%

CC1=CC2(C)OC3C(=O)N(c4ccc(Cl)cc4)C(=O)C3C2N=C1 (stereo unspecified)
inactive: [1] -7.65% | [2] -22.9% | [3] -24% | [4] 9.6% | [5] -20.1% | [6] -3.35%

COC1=CC(=O)C(C2OC(=O)C(Cl)=C2Cl)=CC1=O (stereo unspecified)
inactive: [1] 8.1% | [2] 7.3% | [3] -2.45% | [4] -11.4% | [5] 16.6% | [6] 13.2%

O=C1c2cc(Cl)ccc2-c2ccc(Cl)cc21
inactive: [1] 2.75% | [2] 2.85% | [3] -4.85% | [4] -11.8% | [5] -1.2% | [6] 1.05%

CCCCCCCCC(Br)C(Br)CCCCCCCC(=O)N(CCCC)CCCC (stereo unspecified)
inactive: [1] 36.9% | [2] 10.6% | [3] 2.05% | [4] -5.45% | [5] 13.8% | [6] 8.3%

CCOC(=O)c1c(C)c2c(n1C)CC/C(=C\N1CCOCC1)C2=O
inactive: [1] 11.3% | [2] 13.1% | [3] 13.6% | [4] -13.8% | [5] 14.5% | [6] 15.2%

C(=C\c1cccs1)/c1csnn1
inactive: [1] 0.7% | [2] 15.7% | [3] 3.45% | [4] 12.8% | [5] -1.75% | [6] -7.55%
